# From article PMC7862700, “An all-to-all approach to the identification of sequence-specific readers for epigenetic DNA modifications on cytosine”
# Columns and labels:
# Assay in all cases: DAPPL (digital affinity profiling via proximity ligation, sequencing); 10 mM Tris-HCl pH 7.5, 50 mM NaCl, 1 mM DTT, 4% glycerol, room temperature, 30 min; GST-TFs on glutathione beads, 16-mer random dsDNA library, 0.1% formaldehyde crosslink after washing; high values mean tight binding
# [1] = target: T1, FEV (Homo sapiens, UniProt Q99581 1-238); settings: protein: recombinant; tags: N-terminal GST; dsDNA, one strand shown
# T1 sequence: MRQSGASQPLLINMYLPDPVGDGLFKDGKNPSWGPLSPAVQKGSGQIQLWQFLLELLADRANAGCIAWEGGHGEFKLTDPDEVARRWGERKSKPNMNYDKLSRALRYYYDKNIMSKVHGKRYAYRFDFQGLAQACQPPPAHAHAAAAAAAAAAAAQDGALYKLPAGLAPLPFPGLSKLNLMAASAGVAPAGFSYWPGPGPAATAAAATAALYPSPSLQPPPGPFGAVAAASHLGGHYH
# Method in brief: (§1)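 Yeast served to express human transcription factors as GST fusions, which were then captured on glutathione beads and labelled with DNA barcodes. Pooled with a tag-only sample, they were incubated with 200 nmole of a 16-mer random double-stranded DNA library for 30 min at room temperature in Tris/NaCl/DTT/glycerol buffer, washed, crosslinked with 0.1% formaldehyde, ligated by proximity, amplified by PCR and sequenced. Dividing each hexamer's read frequency for a factor by its frequency for the tag-only sample gives the binding signal.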
# [2] = target: ETV5 (Homo sapiens, UniProt P41161 1-510); settings: protein: recombinant; tags: N-terminal GST; dsDNA, one strand shown
# Chain of ETV5 (P41161 whole entry): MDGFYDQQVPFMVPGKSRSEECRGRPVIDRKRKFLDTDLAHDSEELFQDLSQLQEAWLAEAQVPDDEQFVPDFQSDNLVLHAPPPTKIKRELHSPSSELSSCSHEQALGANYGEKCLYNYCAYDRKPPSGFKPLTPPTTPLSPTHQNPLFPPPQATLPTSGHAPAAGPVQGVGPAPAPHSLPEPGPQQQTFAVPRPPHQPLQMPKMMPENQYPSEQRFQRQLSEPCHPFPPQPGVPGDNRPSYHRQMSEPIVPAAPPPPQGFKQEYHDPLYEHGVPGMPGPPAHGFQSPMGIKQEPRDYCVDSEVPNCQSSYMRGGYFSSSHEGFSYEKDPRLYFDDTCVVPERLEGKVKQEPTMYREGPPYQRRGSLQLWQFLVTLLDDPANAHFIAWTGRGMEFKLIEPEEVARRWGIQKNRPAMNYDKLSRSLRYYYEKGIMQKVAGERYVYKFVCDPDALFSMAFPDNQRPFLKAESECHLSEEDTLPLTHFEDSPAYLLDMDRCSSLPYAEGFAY
# Method in brief: as §1
# [3] = target: HSF1 (Homo sapiens, UniProt Q00613 1-529); settings: protein: recombinant; tags: N-terminal GST; chain copies: 3; dsDNA, one strand shown
# Chain of HSF1 (Q00613 whole entry): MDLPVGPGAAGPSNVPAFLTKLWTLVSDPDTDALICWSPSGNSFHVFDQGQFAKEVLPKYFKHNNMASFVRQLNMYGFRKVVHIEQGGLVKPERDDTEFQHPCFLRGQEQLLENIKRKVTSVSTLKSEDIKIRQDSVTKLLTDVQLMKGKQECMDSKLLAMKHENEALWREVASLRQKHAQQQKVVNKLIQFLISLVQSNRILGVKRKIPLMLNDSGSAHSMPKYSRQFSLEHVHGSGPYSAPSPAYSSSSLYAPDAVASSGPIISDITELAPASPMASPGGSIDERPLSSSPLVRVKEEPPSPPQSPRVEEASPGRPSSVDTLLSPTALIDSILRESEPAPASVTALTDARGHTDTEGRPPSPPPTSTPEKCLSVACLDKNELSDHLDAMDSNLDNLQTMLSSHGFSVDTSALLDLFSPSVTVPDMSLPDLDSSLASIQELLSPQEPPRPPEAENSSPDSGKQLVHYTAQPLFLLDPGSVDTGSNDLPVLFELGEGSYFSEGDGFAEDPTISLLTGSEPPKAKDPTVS
# Method in brief: as §1
# [4] = target: T2, SPIC (Homo sapiens, UniProt Q8N5J4 1-248); settings: protein: recombinant; tags: N-terminal GST; dsDNA, one strand shown
# T2 sequence: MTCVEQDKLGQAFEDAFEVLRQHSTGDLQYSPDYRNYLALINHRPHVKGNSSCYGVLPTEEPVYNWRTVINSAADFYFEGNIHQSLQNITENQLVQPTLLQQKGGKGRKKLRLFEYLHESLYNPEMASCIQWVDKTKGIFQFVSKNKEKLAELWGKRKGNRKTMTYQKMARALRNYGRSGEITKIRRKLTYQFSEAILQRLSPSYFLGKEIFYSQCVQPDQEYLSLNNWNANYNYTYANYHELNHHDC
# Method in brief: as §1
# [5] = target: ELF4 (Homo sapiens, UniProt Q99607 1-663); settings: protein: recombinant; tags: N-terminal GST; dsDNA, one strand shown
# Chain of ELF4 (Q99607 whole entry): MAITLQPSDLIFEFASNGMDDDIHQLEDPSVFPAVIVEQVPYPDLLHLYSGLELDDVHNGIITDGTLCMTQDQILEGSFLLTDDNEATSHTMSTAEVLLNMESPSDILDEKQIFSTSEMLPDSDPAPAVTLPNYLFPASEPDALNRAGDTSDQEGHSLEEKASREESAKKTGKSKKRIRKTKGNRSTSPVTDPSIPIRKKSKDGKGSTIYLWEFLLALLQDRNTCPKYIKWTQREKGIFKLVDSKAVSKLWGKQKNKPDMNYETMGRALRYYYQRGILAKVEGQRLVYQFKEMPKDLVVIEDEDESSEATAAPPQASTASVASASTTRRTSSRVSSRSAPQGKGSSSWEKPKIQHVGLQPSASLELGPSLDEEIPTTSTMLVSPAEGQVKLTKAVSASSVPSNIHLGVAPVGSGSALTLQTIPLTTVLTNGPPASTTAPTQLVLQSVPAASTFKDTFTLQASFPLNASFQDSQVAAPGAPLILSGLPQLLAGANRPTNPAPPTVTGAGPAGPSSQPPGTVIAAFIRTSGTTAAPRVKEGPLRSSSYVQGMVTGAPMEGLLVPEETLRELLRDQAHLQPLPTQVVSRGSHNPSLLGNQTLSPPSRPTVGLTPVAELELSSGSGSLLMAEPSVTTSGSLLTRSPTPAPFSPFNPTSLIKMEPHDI
# Method in brief: as §1
# [6] = target: T3, ELK4 (Homo sapiens, UniProt P28324-2 1-405); settings: protein: recombinant; tags: N-terminal GST; dsDNA, one strand shown
# T3 sequence: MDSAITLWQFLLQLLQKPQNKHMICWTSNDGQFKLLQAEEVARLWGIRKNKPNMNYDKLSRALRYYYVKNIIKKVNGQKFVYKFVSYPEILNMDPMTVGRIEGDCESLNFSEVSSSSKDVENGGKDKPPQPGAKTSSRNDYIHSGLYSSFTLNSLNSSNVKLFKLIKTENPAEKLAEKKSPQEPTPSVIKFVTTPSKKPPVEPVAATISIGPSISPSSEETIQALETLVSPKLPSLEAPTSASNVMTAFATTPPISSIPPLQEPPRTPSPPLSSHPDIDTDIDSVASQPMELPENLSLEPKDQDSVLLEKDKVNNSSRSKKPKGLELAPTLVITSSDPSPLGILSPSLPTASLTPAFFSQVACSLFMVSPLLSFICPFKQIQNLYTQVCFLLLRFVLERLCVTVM
# Method in brief: as §1
# [7] = target: T4, ETV2 (Homo sapiens, UniProt O00321 1-342); settings: protein: recombinant; tags: N-terminal GST; dsDNA, one strand shown
# T4 sequence: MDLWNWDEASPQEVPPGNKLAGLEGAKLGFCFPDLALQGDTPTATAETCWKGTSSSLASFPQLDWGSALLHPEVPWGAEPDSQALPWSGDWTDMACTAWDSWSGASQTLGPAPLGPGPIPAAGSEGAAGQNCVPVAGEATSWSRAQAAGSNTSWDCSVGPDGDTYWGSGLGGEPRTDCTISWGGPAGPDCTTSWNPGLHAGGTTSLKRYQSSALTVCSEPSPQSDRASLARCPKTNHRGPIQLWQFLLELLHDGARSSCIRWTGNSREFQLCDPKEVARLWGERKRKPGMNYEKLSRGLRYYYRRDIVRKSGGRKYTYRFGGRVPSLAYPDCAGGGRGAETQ
# Method in brief: as §1
# [8] = target: T5, ELF3 (Homo sapiens, UniProt P78545 1-371); settings: protein: recombinant; tags: N-terminal GST; dsDNA, one strand shown
# T5 sequence: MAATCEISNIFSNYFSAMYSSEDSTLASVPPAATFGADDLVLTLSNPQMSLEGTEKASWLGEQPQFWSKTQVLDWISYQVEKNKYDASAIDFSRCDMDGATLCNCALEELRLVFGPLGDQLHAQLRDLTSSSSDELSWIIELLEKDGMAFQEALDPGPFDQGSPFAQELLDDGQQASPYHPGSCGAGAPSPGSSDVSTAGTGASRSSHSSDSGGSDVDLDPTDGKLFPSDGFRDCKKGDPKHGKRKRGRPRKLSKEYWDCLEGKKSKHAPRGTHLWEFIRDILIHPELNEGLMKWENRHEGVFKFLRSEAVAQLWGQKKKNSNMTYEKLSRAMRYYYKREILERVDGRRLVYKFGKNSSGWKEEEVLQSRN
# Method in brief: as §1
# [9] = target: CRX (Homo sapiens, UniProt O43186 1-299); settings: protein: recombinant; tags: N-terminal GST; dsDNA, one strand shown
# Chain of CRX (O43186 whole entry): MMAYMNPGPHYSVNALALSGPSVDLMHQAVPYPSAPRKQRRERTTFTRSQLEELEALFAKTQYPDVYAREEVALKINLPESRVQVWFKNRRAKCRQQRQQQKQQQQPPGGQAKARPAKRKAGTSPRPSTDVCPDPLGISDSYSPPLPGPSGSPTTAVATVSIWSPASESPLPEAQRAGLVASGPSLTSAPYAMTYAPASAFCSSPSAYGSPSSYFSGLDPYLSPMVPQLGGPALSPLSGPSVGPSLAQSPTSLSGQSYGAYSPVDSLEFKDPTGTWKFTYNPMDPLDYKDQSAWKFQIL
# Method in brief: as §1
# [10] = target: ETV1 (Homo sapiens, UniProt P50549 1-477); settings: protein: recombinant; tags: N-terminal GST; dsDNA, one strand shown
# Chain of ETV1 (P50549 whole entry): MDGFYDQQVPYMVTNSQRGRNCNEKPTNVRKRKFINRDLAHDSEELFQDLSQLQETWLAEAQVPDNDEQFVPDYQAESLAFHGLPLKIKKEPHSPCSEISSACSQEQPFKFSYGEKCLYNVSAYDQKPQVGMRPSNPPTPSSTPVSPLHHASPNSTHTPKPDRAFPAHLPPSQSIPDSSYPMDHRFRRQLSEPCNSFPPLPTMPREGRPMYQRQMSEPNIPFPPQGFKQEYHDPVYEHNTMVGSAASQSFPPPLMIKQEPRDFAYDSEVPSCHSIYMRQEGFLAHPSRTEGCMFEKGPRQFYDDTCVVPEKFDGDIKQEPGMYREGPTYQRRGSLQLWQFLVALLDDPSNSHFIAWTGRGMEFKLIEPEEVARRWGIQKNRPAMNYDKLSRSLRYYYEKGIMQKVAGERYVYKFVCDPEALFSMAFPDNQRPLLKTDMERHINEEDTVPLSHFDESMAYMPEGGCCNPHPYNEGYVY
# Method in brief: as §1
# [11] = target: T6, ERF (Homo sapiens, UniProt P50548 1-548); settings: protein: recombinant; tags: N-terminal GST; dsDNA, one strand shown
# T6 sequence: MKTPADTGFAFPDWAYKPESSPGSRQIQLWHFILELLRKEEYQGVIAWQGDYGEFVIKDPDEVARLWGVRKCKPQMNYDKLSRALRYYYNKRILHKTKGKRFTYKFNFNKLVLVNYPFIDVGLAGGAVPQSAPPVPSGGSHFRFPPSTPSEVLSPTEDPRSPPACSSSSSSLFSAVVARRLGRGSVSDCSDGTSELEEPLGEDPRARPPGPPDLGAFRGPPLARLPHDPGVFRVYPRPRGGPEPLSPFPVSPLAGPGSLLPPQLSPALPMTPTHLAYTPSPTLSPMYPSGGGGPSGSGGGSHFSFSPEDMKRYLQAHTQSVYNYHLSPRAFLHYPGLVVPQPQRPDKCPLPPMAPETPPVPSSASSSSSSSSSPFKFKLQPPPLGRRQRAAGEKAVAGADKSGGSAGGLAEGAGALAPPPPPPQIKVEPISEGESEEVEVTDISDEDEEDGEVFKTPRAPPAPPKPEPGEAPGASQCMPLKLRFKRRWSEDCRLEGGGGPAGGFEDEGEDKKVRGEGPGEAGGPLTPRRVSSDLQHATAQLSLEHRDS
# Method in brief: as §1
# [12] = target: T7, ETV3L (Homo sapiens, UniProt Q6ZN32 1-361); settings: protein: recombinant; tags: N-terminal GST; dsDNA, one strand shown
# T7 sequence: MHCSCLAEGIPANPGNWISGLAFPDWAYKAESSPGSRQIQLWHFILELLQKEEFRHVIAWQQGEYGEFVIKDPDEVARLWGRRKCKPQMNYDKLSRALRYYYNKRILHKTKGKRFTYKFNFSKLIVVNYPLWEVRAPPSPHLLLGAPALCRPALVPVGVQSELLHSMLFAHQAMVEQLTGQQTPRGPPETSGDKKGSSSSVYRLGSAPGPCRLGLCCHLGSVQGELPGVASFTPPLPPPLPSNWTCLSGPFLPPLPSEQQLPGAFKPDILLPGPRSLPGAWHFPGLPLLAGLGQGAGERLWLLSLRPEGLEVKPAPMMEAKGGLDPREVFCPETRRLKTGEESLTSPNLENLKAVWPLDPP
# Method in brief: as §1
# [13] = target: T8, ETS2 (Homo sapiens, UniProt P15036 1-469); settings: protein: recombinant; tags: N-terminal GST; dsDNA, one strand shown
# T8 sequence: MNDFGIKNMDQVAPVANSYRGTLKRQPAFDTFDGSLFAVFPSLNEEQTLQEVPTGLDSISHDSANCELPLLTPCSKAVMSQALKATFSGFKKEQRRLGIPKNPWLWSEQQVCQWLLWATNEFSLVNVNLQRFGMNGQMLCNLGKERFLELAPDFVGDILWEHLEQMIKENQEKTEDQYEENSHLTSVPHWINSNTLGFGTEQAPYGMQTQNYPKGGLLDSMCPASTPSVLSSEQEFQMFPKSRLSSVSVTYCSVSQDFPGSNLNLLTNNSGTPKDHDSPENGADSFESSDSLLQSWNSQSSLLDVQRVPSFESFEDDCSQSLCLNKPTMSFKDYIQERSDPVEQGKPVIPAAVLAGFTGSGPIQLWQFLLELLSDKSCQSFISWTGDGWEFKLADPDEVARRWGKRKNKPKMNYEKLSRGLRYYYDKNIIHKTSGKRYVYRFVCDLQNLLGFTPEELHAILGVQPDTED
# Method in brief: as §1
# [14] = target: T9, SPDEF (Homo sapiens, UniProt O95238 1-335); settings: protein: recombinant; tags: N-terminal GST; dsDNA, one strand shown
# T9 sequence: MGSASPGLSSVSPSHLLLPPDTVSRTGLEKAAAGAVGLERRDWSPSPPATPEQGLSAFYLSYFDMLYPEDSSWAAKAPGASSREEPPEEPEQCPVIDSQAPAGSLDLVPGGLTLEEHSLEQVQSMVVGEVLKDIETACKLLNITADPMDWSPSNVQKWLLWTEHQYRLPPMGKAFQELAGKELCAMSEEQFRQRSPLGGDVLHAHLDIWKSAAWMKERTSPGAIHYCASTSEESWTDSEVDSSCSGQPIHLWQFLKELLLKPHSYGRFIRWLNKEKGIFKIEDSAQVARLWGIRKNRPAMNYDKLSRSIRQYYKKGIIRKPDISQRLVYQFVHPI
# Method in brief: as §1
# [15] = target: T10, ETV7 (Homo sapiens, UniProt Q9Y603 1-341); settings: protein: recombinant; tags: N-terminal GST; dsDNA, one strand shown
# T10 sequence: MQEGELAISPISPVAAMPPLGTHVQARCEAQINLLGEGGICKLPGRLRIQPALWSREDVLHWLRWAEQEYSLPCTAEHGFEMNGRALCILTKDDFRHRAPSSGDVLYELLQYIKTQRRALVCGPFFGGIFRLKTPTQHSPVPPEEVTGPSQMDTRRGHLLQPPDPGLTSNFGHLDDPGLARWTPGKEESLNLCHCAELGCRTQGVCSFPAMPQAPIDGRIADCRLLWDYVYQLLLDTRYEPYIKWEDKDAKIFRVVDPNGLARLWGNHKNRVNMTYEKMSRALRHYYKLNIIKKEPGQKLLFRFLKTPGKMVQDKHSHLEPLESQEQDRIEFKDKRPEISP
# Method in brief: as §1
# [16] = target: T11, ELF5 (Homo sapiens, UniProt Q9UKW6-2 1-255); settings: protein: recombinant; tags: N-terminal GST; dsDNA, one strand shown
# T11 sequence: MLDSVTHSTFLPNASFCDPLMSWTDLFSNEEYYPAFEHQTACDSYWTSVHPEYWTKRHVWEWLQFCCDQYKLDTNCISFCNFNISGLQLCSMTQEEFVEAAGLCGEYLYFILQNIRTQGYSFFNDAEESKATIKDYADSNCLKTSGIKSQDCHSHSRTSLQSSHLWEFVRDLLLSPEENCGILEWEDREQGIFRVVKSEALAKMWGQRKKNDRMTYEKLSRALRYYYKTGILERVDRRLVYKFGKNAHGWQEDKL
# Method in brief: as §1
# [17] = target: T12, ETV3 (Homo sapiens, UniProt P41162-2 1-143); settings: protein: recombinant; tags: N-terminal GST; dsDNA, one strand shown
# T12 sequence: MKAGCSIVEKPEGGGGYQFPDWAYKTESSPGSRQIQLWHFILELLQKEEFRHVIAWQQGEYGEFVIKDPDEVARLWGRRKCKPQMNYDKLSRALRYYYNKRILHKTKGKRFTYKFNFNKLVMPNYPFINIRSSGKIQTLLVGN
# Method in brief: as §1
# [18] = target: ETV6 (Homo sapiens, UniProt P41212 1-452); settings: protein: recombinant; tags: N-terminal GST; dsDNA, one strand shown
# Chain of ETV6 (P41212 whole entry): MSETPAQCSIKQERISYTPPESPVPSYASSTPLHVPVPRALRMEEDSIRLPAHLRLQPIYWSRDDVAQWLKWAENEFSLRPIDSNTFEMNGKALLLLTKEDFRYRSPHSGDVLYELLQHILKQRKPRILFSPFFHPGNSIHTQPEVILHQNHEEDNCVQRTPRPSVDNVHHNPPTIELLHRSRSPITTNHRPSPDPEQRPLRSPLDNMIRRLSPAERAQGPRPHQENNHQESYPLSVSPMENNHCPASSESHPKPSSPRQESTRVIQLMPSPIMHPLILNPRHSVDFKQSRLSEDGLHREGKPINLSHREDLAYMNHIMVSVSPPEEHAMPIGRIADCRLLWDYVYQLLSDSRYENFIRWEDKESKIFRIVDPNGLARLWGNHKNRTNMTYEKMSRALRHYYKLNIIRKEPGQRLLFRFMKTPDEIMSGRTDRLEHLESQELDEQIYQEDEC
# Method in brief: as §1
sequence,measurement,setting,value
CTCAAA,binding signal,[1],"1.28 fold enrichment (6-mer frequency, TF over GST control)"
same,binding signal,[2],"1.18 fold enrichment (6-mer frequency, TF over GST control)"
same,binding signal,[3],"1.24 fold enrichment (6-mer frequency, TF over GST control)"
same,binding signal,[4],"1.2 fold enrichment (6-mer frequency, TF over GST control)"
same,binding signal,[5],"1.18 fold enrichment (6-mer frequency, TF over GST control)"
same,binding signal,[6],"1.2 fold enrichment (6-mer frequency, TF over GST control)"
same,binding signal,[7],"1.16 fold enrichment (6-mer frequency, TF over GST control)"
same,binding signal,[8],"1.32 fold enrichment (6-mer frequency, TF over GST control)"
same,binding signal,[9],"1.25 fold enrichment (6-mer frequency, TF over GST control)"
same,binding signal,[10],"1.2 fold enrichment (6-mer frequency, TF over GST control)"
same,binding signal,[11],"1.11 fold enrichment (6-mer frequency, TF over GST control)"
same,binding signal,[12],"1.16 fold enrichment (6-mer frequency, TF over GST control)"
same,binding signal,[13],"1.2 fold enrichment (6-mer frequency, TF over GST control)"
same,binding signal,[14],"1.14 fold enrichment (6-mer frequency, TF over GST control)"
same,binding signal,[15],"1.14 fold enrichment (6-mer frequency, TF over GST control)"
same,binding signal,[16],"1.16 fold enrichment (6-mer frequency, TF over GST control)"
same,binding signal,[17],"1.2 fold enrichment (6-mer frequency, TF over GST control)"
same,binding signal,[18],"1.21 fold enrichment (6-mer frequency, TF over GST control)"
